In PubChem BioAssay AID1159580 (chemical genetic matrix, 2015):
Values joined by “and” are separate entries in the source; they are usually repeats but may differ in a detail not shown here. Identical values can stand only once. The campaign covered roughly 5,500 compounds. About 2,000 (36%) were called active. Another 18% or so got no clear call; they are omitted. Cut-off read from the data, not from the text of the source: active = normalized growth mostly below about 0.91 (no sharp cut-off); inconclusive = no clear call, values can overlap the other calls; inactive = mostly above about 0.92. The list shows a part of the results.

Test: chemical genetic growth profiling, strain panel (AID 1159580);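 note: tested at 20 µM; growth read once vehicle control cultures reached saturation at 30 °C; 1 = growth at the plate median or of vehicle wells; lower values mean less growth of the strain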
Settings: S. cerevisiae deletion strains, growth OD

Measured: normalized growth

COc1ccc(C(Cl)=C(c2ccc(OC)cc2)c2ccc(OC)cc2)cc1
inactive: locus YAL021C, strain ccr4, stronger effect = lower value 1.04 | locus YAL026C, strain drs2, stronger effect = lower value 1.03 | locus YAL030W, strain snc1, stronger effect = lower value 1.03 | locus YBL061C, strain skt5, stronger effect = lower value 0.992 | locus YBR009C, strain hhf1, stronger effect = lower value 1.01 | locus YBR021W, strain FUR4, stronger effect = lower value 0.994 | locus YBR023C, strain chs3, stronger effect = lower value 0.993 | locus YBR171W, strain sec66, stronger effect = lower value 1.03 | locus YBR229C, strain ROT2, stronger effect = lower value 1.01 | locus YBR231C, strain swc5, stronger effect = lower value 1.03 | locus YBR279W, strain paf1, stronger effect = lower value 0.984 | locus YCL011C, strain gbp2, stronger effect = lower value 1.02 | locus YCL016C, strain dcc1, stronger effect = lower value 0.985 | locus YCL029C, strain bik1, stronger effect = lower value 1.01 | locus YCL061C, strain MRC1, stronger effect = lower value 1.03 | locus YCL069W, strain vba3, stronger effect = lower value 1.03 | locus YCR088W, strain abp1, stronger effect = lower value 1.02 | locus YDL005C, strain med2, stronger effect = lower value 1.03 | locus YDL035C, strain GPR1, stronger effect = lower value 0.989 | locus YDL040C, strain nat1, stronger effect = lower value 1.03 | locus YDL074C, strain BRE1, stronger effect = lower value 1.03 | locus YDL101C, strain DUN1, stronger effect = lower value 1.03 | locus YDL134C, strain PPH21, stronger effect = lower value 0.981 | locus YDL185W, strain tfp1, stronger effect = lower value 1.01 | locus YDL192W, strain arf1, stronger effect = lower value 1.02 | locus YDR001C, strain nth1, stronger effect = lower value 1.02 | locus YDR069C, strain doa4, stronger effect = lower value 0.993 | locus YDR101C, strain arx1, stronger effect = lower value 0.997 | locus YDR137W, strain rgp1, stronger effect = lower value 0.97 | locus YDR150W, strain NUM1, stronger effect = lower value 1.01 | locus YDR159W, strain sac3, stronger effect = lower value 1.01 | locus YDR162C, strain NBP2, stronger effect = lower value 1 | locus YDR195W, strain ref2 1.06 | locus YDR297W, strain sur2, stronger effect = lower value 1.02 | locus YDR318W, strain mcm21, stronger effect = lower value 1.01 | locus YDR334W, strain swr1, stronger effect = lower value 1.04 | locus YDR335W, strain msn5, stronger effect = lower value 1 | locus YDR388W, stronger effect = lower value 1.03 | locus YDR392W, strain spt3, stronger effect = lower value 1 | locus YDR502C, strain sam2, stronger effect = lower value 1.01 | locus YEL003W, strain gim4, stronger effect = lower value 1.03 | locus YEL037C, strain rad23, stronger effect = lower value 1.03 | locus YEL061C, strain CIN8 (second series), stronger effect = lower value 1.06 | locus YEL061C, strain CIN8, stronger effect = lower value 1.01 | locus YER015W, strain faa2, stronger effect = lower value 1.03 | locus YER016W, strain bim1, stronger effect = lower value 0.971 | locus YER110C, stronger effect = lower value 1.03 | locus YER111C, strain swi4, stronger effect = lower value 1.03 | locus YER155C, strain BEM2 (second series), stronger effect = lower value 1.03 | locus YER155C, strain BEM2, stronger effect = lower value 1.02 | locus YER167W, strain BCK2, stronger effect = lower value 1.01 | locus YFR010W, strain ubp6, stronger effect = lower value 1.02 | locus YGL078C, strain dbp3, stronger effect = lower value 1.01 | locus YGL086W, strain mad1, stronger effect = lower value 0.998 | locus YGL167C, strain pmr1, stronger effect = lower value 1.01 | locus YGL173C, strain kem1, stronger effect = lower value 1.03 | locus YGL227W, strain vid30, stronger effect = lower value 1.02 | locus YGL240W, strain doc1, stronger effect = lower value 1.05 | locus YGL248W, strain PDE1, stronger effect = lower value 1.03 | locus YGL253W, strain hxk2, stronger effect = lower value 0.999 | locus YGR135W, strain pre9, stronger effect = lower value 1.04 | locus YGR252W, strain gcn5, stronger effect = lower value 1.04 | locus YHR013C, strain ard1, stronger effect = lower value 1.04 | locus YHR027C, strain rpn1, stronger effect = lower value 0.989 | locus YHR030C, strain SLT2, stronger effect = lower value 1.01 and 0.939 | locus YHR079C, strain IRE1 (second series), stronger effect = lower value 1.02 | locus YHR079C, strain IRE1, stronger effect = lower value 0.963 | locus YHR094C, strain hxt1, stronger effect = lower value 1.03 | locus YHR129C, strain ARP1, stronger effect = lower value 1.02 | locus YHR142W, strain chs7, stronger effect = lower value 1.06 | locus YHR200W, strain rpn10, stronger effect = lower value 1.02 | locus YIL066C, strain RNR3, stronger effect = lower value 1 | locus YIL073C, strain SPO22, stronger effect = lower value 1.03 | locus YIL125W, strain kgd1, stronger effect = lower value 1.01 | locus YIR030C, strain dcg1, stronger effect = lower value 1.02 | locus YJL092W, strain hpr5, stronger effect = lower value 1.02 | locus YJL095W, strain BCK1 (second series), stronger effect = lower value 1.03 | locus YJL095W, strain BCK1, stronger effect = lower value 1.06 and 0.963 | locus YJL115W, strain asf1, stronger effect = lower value 1.02 | locus YJL129C, strain trk1, stronger effect = lower value 1.04 | locus YJL134W, strain LCB3, stronger effect = lower value 1.01 | locus YJL154C, strain vps35, stronger effect = lower value 1.03 | locus YJL164C, strain tpk1, stronger effect = lower value 1.01 | locus YJL166W, strain qcr8, stronger effect = lower value 1.04 | locus YJL168C, strain set2, stronger effect = lower value 1.03 | locus YJL187C, strain SWE1 (second series), stronger effect = lower value 1.04 | locus YJR043C, strain POL32, stronger effect = lower value 0.999 | locus YJR066W, strain TOR1, stronger effect = lower value 0.965 | locus YJR075W, strain HOC1, stronger effect = lower value 1.03
